# Source: PubChem
# RE007 growth inh – qHTS Assay for Inhibitors of the HIV-1 protein Vpr. S. pombe RE007 Vpr strain, BacTiter-Glo ATP luminescence, 24 h. Potency, µM (highest dose often 92.2 µM), inactives show at the top dose activity change, negative = less growth, hits mostly inhibitors. hit rate 0.21% among 360,000; active = well fitted falling curve with a large enough effect; inconclusive = small, poorly fitted or top-dose-only effect; inactive = no such curve, though single readings can be large or run the other way; also: nearly all actives have a fitted effect of over 50% in size
#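 Fission yeast RE007 carrying one integrated HIV-1 vpr copy, seeded at OD 0.01 in PMG+AL medium with 23 nL pinned compound. Grown 24 h at 30 degrees; viability read by BacTiter-Glo luminescence after 5 min.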
# AMA1-RON2 inh – qHTS for Inhibitors of AMA1-RON; Towards Development of Antimalarial Drug Lead: Primary Screen; hit rate 0.2% among 360,000; AlphaScreen AMA1-biotinylated RON2 peptide binding; Potency, µM (doses to about 58.2 µM), inactives show at the highest dose activity change, negative = inhibition, actives largely listed as inhibitors;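 also: 0% = vehicle wells and -100% = peptide control; nearly all actives have a fitted effect of over 45% in size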
#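 AMA1 (3D7) with his tag at 25 nM final met compounds first, then biotinylated RON2 peptide at 25 nM; detection used donor plus acceptor beads, 10 µg/mL apiece, read by AlphaScreen after 30 min at room temperature.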
# AmpC inh no detg – qHTS Inhibitors of AmpC Beta-Lactamase (assay without detergent) | P00811 | AmpC nitrocefin hydrolysis, absorbance 480 nm, 0.0001% Triton | Potency, µM (highest dose often 57.1 µM), without a hit: at the top dose activity change, negative = inhibition, most hits filed as inhibitors | hit rate 0.52% among 330,000;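 also: plate controls were no compound for no effect and no enzyme for full effect; nearly all actives have a fitted effect of over 20% in size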
# Target sequence (P00811 whole entry, looked up): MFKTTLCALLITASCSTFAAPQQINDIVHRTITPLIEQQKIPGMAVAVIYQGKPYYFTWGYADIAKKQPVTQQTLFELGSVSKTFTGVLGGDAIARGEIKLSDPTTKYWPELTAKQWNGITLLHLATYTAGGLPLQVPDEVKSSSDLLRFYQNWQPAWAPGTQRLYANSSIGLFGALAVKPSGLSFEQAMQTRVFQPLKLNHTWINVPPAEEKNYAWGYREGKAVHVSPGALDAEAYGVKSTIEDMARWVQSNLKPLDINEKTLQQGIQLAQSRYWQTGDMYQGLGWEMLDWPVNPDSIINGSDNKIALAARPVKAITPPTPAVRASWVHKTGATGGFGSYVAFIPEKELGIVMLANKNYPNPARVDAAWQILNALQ
#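 AmpC (5.3 nM in the dispensed reagent) in 20 mM phosphate pH 7.0 with 0.01% (detergent screen) or 0.0001% Triton X-100 was preincubated with compounds for 15 min at room temperature. Nitrocefin was then added from an 800 uM solution, and hydrolysis was followed at 480 nm.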
# Sm TGR inh – qHTS Assay for the Inhibitors of Schistosoma Mansoni Peroxiredoxins | hit rate 3% among 360,000 | Potency, µM (highest dose often 114 µM), for the others: at the highest dose activity change, negative = inhibition, hits mostly inhibitors | Schistosoma mansoni thioredoxin glutathione reductase (TGR), Q962Y6 | purified TGR, DTNB reduction, TNB absorbance 405 nm; also: nearly all actives have a fitted effect of over 60% in size
#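 Kinetic colorimetric format: TGR-catalysed, NADPH-driven DTNB reduction monitored via TNB absorbance. Enzyme dispensed at 20 nM; compound exposure 15 min at room temperature before reaction start.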
# AmpC detergent – qHTS Inhibitors of AmpC Beta-Lactamase (assay with detergent) | P00811 | AmpC hydrolysis of nitrocefin, absorbance 480 nm, 0.01% Triton | Potency, µM (top dose mostly 114 µM), for the others: top-dose activity change, negative = inhibition, usual class: inhibitors | hit rate 0.041% among 370,000 | AID 485294, 2010;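 also: 0% = no-compound wells and -100% = no-enzyme wells; nearly all actives have a fitted effect of over 25% in size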
#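 20 mM phosphate pH 7.0 + 0.01% (detergent screen) or 0.0001% Triton X-100; 5.3 nM AmpC reagent; cpd preinc 15 min RT; nitrocefin (800 uM stock) to start; A480 q20 s × 4 min; Activity was normalised to no-enzyme and no-compound control wells.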
# Active calls of the source: *; ? = inconclusive; · = no result shown; [ ] = another dose, or the depositor's remark. Most compounds without a hit are left out; they make up all but 3.2% or so of the library. Unless noted, calls follow the shape of the dose curve; as a rule, active = well fitted curve in the direction sought with a large enough effect; inconclusive = small, poorly fitted or top-dose-only effect, or another doubt; inactive = no such curve, though single readings can be large; an effect the other way counts as inactive or inconclusive. Unless noted, % is scaled to controls: 0 for no effect and ±100 for the full control effect; potency is read from the fitted curve at half-maximal effect.
SMILES,RE007 growth inh,AMA1-RON2 inh,AmpC inh no detg,Sm TGR inh,AmpC detergent
Cc1ccc(N2C(=O)CC(Sc3ccccc3C(=O)O)C2=O)cc1C (centres undefined),14.1µM*,21.2%,-30.3%,3.98µM*,7.2%
COc1ccccc1CCNC(=O)C(=O)NCC(c1ccco1)S(=O)(=O)c1cccs1 (centres undefined),·,·,·,17.8µM*,0.2%
CC1=CC(=O)c2ccccc2C1=O,-25.0%[18.4 µM],-13.7%,-22.4%,28.2µM*,?
COc1ccccc1-c1nc(C#N)c(N2CC(C)CC(C)C2)o1 (centres undefined),8.4%,-15.9%,-11.6%,1.12µM*,-4.4%
CC(C)c1cc(C(=O)NNC(=S)NC2CCCCC2)cs1,14.4%,95.7%,14.1µM*,-23.0%,5.5%
Cc1ccccc1CNC(=O)c1cnc2sc(N3CCOCC3)nn2c1=O,·,·,·,2.4%,-0.2%
Cc1ccc(N2C(=O)CC(c3ccccc3F)C3=C2COC3=O)cc1Cl (centres undefined),·,·,·,4.9%,-1.5%
COc1ccc(NC(=O)CN(c2ccc(C)cc2)S(=O)(=O)c2cccs2)cc1,·,·,·,7.2%,5.4%
COc1ccc(CNC(=O)c2ccc(Cn3nc(C)cc3C)o2)cc1,11.6%,-2.1%,6.0%,-18.7%,?
Cc1ccccc1OCC(=O)Nc1ccc2nc(SCc3ccccc3)sc2c1,·,·,·,-0.2%,19.8%
O=C(O)c1ccccc1-c1ccc(/C=C2\SC(=O)N(c3ccccc3)C2=O)o1,1.4%,-3.2%,-11.9%,-3.4%,-10.8%
CN(Cc1ccccc1)C(=O)COC(=O)/C=C/c1ccco1,12.1%,7.2%,-5.6%,3.55µM*,8.7%
O=[N+]([O-])c1cccc2c([As](=O)(O)O)cccc12,-7.4%,1.7%,-12.7%,-27.2%,2.5%
CC(C)C(=O)Nc1ccc2nc(SCC(=O)N3CCCC3)sc2c1,·,·,·,4.7%,20.5%
COc1ccc(-n2nc([N+](=O)[O-])c(=NCCc3ccc(OC)c(OC)c3)n2O)cc1,31.5%,-17.0%,-2.5%,35.5µM*,-0.9%
O=C1OC(/C(=C\Nc2ccc(F)cc2F)[N+](=O)[O-])c2ccccc21 (centres undefined),-6.0%,11.1%,-26.2%,11.2µM*,1.8%
COc1cccc(CNC(=O)CCS(=O)(=O)c2cc3c4c(c2)CCN4C(=O)CC3)c1,·,·,·,-1.0%,3.2%
Cc1c(Cl)sn(-c2ccc(Cl)cc2)c1=O,1µM*,2.6%,-38.4%,3.55µM*,?
O=C(CCNc1ccc(Br)cc1)c1cccc([N+](=O)[O-])c1,?,?,-43.2%,0.398µM*,1.6%
Cc1cc(C)c(NC(=O)c2cc(S(=O)(=O)N3CCN(c4ccccc4F)CC3)ccc2F)c(C)c1,·,·,·,2.3%,9.9%
O=C(CCOc1ccccc1)N(Cc1cccnc1)c1nc2ccc(F)cc2s1,·,·,·,3.98µM*,2.8%
N[C@@H](Cc1ccc(F)cc1)C(=O)O,-9.6%,0.0%,·,·,·
CN(C)S(=O)(=O)c1cccc(NC(=S)Nc2ccc(Cl)cc2Cl)c1,-1.3%,28.0%,-38.3%,8.91µM*,8.6%
Cc1ccc(CONC(=O)c2cccc([N+](=O)[O-])c2)cc1,-7.4%,-3.0%,-18.1%,-23.4%,?
Cc1ccc(Cn2c(CNC(=O)c3ccccc3Br)nc3cccnc32)cc1,·,·,·,-3.3%,3.4%
COCCN1CCn2c(nc3cc(NC(=O)Cn4nc(C)c5ccccc5c4=O)ccc32)C1,10.5%,22.6%,73.3%,25.1µM*,5.0%
Cc1ccc(-n2nc(C)c(NC(=O)CCl)c2C)cc1,·,-5.1%,-4.5%,50.1µM*,4.5%
CCNc1nc(NCc2ccc(F)cc2)c2cnn(C)c2n1,·,·,·,-19.5%,-1.9%
CCn1nnnc1SCC(=O)NCc1ccco1,8.1%,0.5%,-13.2%,25.1µM*,-10.5%
